# ELG1 DNA repair = ELG1-dependent DNA repair inhibition | HEK293T ELG1-luciferase reporter, luminescence, 16 h; DNA damage induced by 5-fluorouridine | 330,000 tested, 2.3% active | Potency, µM (top dose mostly 46.1 µM), inactives show top-dose activity change, negative = inhibition, most hits filed as inhibitors | AID 504467; note: % is set by controls: 0 for no effect and ±100 for the full control effect; nearly all actives have a fitted effect of over 55% in size
#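 HEK293T cells expressing luciferase-tagged ELG1 (2,000/well) received 5-Fluorouridine plus compound or DMSO for 16 hr at 37 °C. Luciferase was read by ONE-Glo luminescence after 30 min at room temperature.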
# SW480 rerep = DNA re-replication induction in SW480 cells | 340,000 tested, 1.8% active | SW480 DNA re-replication, Hoechst DNA content imaging, 48 h | Potency, µM (highest dose often 46.1 µM), inactives show at the highest dose re-replication activation, hits mostly activators; note: % of control where 0% means no effect; nearly all actives have a fitted effect of over 55% in size
#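 Treated cells incubate 48 hr (37 C, 5% CO2), are stained 40 min with Hoechst, and nuclear fluorescence is enumerated; a rise in nuclei with high DNA signal marks re-replication.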
# p53 reactivation = restores transcriptional activity of mutant p53. H1299 p53-A138V BP100-luciferase reporter, luminescence, 24 h. Potency, µM (doses to about 92.2 µM), for inactives: at the highest dose activity change, positive = activation, usual class: activators. 320,000 tested, 0.063% active. AID 504706; note: % of control where 0% means no effect; nearly all actives have a fitted effect of over 45% in size
#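 p53-null H1299 cells stably carrying temperature-sensitive p53-A138V and a BP100-luciferase reporter were pinned with compounds (4-point, 1:5 series) and held 24 hrs at 37 deg C. Luminescence was read 10 min after detection reagent.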
# AT treatment = candidate therapy for ataxia-telangiectasia | 320,000 tested, 0.19% active | F2112 A-T fibroblasts, KAP-1 phosphorylation AlphaLISA; neocarzinostatin DNA damage 30 min before lysis | Potency, µM (highest dose often 57.5 µM), inactives show at the top dose activation, hits mostly activators; note: % of control where 0% means no effect; nearly all actives have a fitted effect of over 45% in size
#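 hTERT-immortalized A-T patient fibroblasts (F2112), 500 cells/well in OPTI-MEM, 1% FBS, got compounds for 60 min, then NCS for 30 min at 37C. Lysates were then assayed for phospho-KAP-1 by AlphaLISA (anti-pKAP1 donor, anti-KAP1 acceptor beads), 6 hr at 25C.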
# MCF10A rereplic = inducers of DNA re-replication in MCF 10A breast cells; MCF 10A DNA re-replication, Hoechst nuclear intensity, 48 h; Potency, µM (doses to about 46.1 µM), for inactives: at the top dose activity, positive = re-replication, hits mostly activators; 350,000 tested, 2.9% active; note: % of control where 0% means no effect; nearly all actives have a fitted effect of over 50% in size
# ELG1 genotox = induces genotoxicity in HEK293T cells with luciferase-tagged ELG1. AID 504466. Potency, µM (series often up to 46 µM), for inactives: at the highest dose activity change, positive = activation, hits mostly activators. HEK293T ELG1-luciferase reporter, luminescence, 16 h. 330,000 tested, 1.3% active; note: % of control where 0% means no effect; nearly all actives have a fitted effect of over 60% in size
#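 Reporter readout depends on ELG1 protein level, which increases with genetic stress. After 16 hr compound exposure at 37 °C, luciferase activity was quantified using ONE-Glo.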
# ELG1 FLuc counter = luciferase inhibition in cell-free luciferin readout for ELG1 hits; shares compounds with ELG1 DNA repair; cell-free firefly luciferase luminescence counter-screen, ViewLux; Potency, µM (doses to about 46.1 µM), inactives show at the top dose activity change, negative = inhibition, usual class: inhibitors; 350 tested, 3% active; AID 624247; note: % is set by controls: 0 for no effect and ±100 for the full control effect
# ELG1-Luc inh = human ELG1 repair inhibition, luciferase-tagged ELG1 confirmation; shares compounds with ELG1 DNA repair; HEK293T ELG1-luciferase levels, luminescence; cells co-treated with 5-fluorouridine; Potency, µM (top dose mostly 46.1 µM), for inactives: at the highest dose activity change, negative = inhibition, actives largely listed as inhibitors; 670 tested, 68% active; note: % is set by controls: 0 for no effect and ±100 for the full control effect; nearly all actives have a fitted effect of over 55% in size
# ELG1 MMS Luc = inhibits ELG1-dependent repair under MMS stimulation in HEK293T cells; shares compounds with ELG1 DNA repair; HEK293T luciferase-tagged ELG1 level, MMS stimulated; Potency, µM (series often up to 46.1 µM), without a hit: at the top dose activity change, negative = inhibition, most hits filed as inhibitors; 670 tested, 53% active; AID 624249; note: % is set by controls: 0 for no effect and ±100 for the full control effect; nearly all actives have a fitted effect of over 60% in size
# ELG1 5FU viab = confirmation of ELG1 repair inhibitors: viability with 5FU | shares compounds with ELG1 DNA repair | 670 tested, under 10 active | cell viability with 5-FU, ELG1-dependent repair | AID 624250 | Potency, µM (series often up to 46.1 µM), for inactives: top-dose activity change, negative = viability loss, usual class: cytotoxic;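 note: ELG1-luc HEK293T cells cotreated with 5-fluorouridine at 10 µM final; viability measured 16 h after compound addition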
# ELG1 MMS viab = confirmation of ELG1 repair inhibitors: viability with MMS. AID 624251. Cell viability with MMS, ELG1-dependent DNA repair. Potency, µM (top dose mostly 46.1 µM), for inactives: at the highest dose activity change, negative = viability loss, actives largely listed as cytotoxic. shares compounds with ELG1 DNA repair. 670 tested, 33% active;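 note: ELG1-luc HEK293T cells co-treated with 10 µM MMS; viability read 16 h after compound addition; % is set by controls: 0 for no effect and ±100 for the full control effect; nearly all actives have a fitted effect of over 60% in size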
# ELG1 unstim viab = counter-screen for ELG1 repair inhibitors: unstimulated cell viability. shares compounds with ELG1 DNA repair. cell viability counter-screen, unstimulated, luminescence. Potency, µM (top dose mostly 45.9 µM), inactives show top-dose activity change, negative = loss of viability, hits mostly cytotoxic. 900 tested, 8% active;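 note: compound exposure lasted 16 hours before reading; % is set by controls: 0 for no effect and ±100 for the full control effect; nearly all actives have a fitted effect of over 55% in size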
# FLuc biochem = firefly luciferase inhibition counter-screen | Potency, µM (titrated, usually from 57.5 µM), inactives show at the top dose activity, negative = inhibition, usual class: inhibitors | 350 tested, 10% active | purified firefly luciferase, luminescence counter-screen | shares compounds with ELG1 DNA repair; note: % is set by controls: 0 for no effect and ±100 for the full control effect
# Starred values were filed as active, the others as inactive; ? = inconclusive; . = no result given; [ ] = another dose, or the depositor's remark. Sampled rows, rich in hits. Any-hit rate of the full collection: about 7.1%. Calls come from the whole dose curve; as a rule, active = well fitted curve in the direction sought with a large enough effect; inconclusive = small, poorly fitted or top-dose-only effect, or another doubt; inactive = no such curve, though single readings can be large; an effect the other way counts as inactive or inconclusive. Potency is the fitted concentration of half-maximal effect.
SMILES,ELG1 DNA repair,SW480 rerep,p53 reactivation,AT treatment,MCF10A rereplic,ELG1 genotox,ELG1-Luc inh,ELG1 MMS Luc,ELG1 5FU viab,ELG1 MMS viab,ELG1 unstim viab,others
Cc1[nH]n(-c2nc(-c3ccc(Cl)cc3)cs2)c(=O)c1N=Nc1ccc(O)cc1,4.1µM*,-1%,-2%,10%,?,-13%,16µM*,16µM*,?,28µM*,?,
O=C(c1nc2nc(-c3ccccc3)cc(C(F)(F)F)n2n1)N1CCCCC1,3.3µM*,-3%,-7%,14%,-25%,-6%,-8%,18%,1%,-5%,-1%,
CCOC(=O)c1c(C)[nH]c(C(=O)N2CCc3cc(OC)c(OC)cc3C2)c1C,1.5µM*,1%,-6%,-2%,-1%,-1%,3.5µM*,?,?,-16%,-18%,
O=C(NCCCN1CCOCC1)c1cccc(NS(=O)(=O)c2ccc(Br)cc2)c1,-5%,-3%,-9%,5%,14%,1%,.,.,.,.,.,
CCOc1cccc(-c2nnc3sc(-c4cc(OC)c(OC)c(OC)c4)nn23)c1,3.3µM*,?,7%,-5%,?,8%,?,15%,4%,-3%,?,
O=C(CSc1nc2ccc(Nc3nc(N4CCOCC4)nc(N4CCOCC4)n3)cc2s1)Nc1ccccc1Cl,2.9µM*,?,7%,1%,18µM*,1%,4µM*,-13%,?,0%,-7%,ELG1 FLuc counter=?;FLuc biochem=-1%
CCc1ccc(NC(=O)COC(=O)CC2CCCC2)cc1,7%,0%,-1%,-1%,-3%,-3%,.,.,.,.,.,
CC(C)CNc1nnnc2c1sc1nc(N3CCOCC3)c3c(c12)CC(C)(C)SC3,4.1µM*,-2%,7%,-8%,17%,-3%,4.5µM*,1%,?,9%,-2%,ELG1 FLuc counter=1%;FLuc biochem=4%
CC(CCc1ccccc1)NS(=O)(=O)c1ccccc1F (configuration not stated),-3%,-13%,2%,-1%,-8%,-12%,.,.,.,.,.,
COc1ccc(CCc2nnc(CCC(=O)N(C)Cc3ccnc4ccccc34)o2)cc1,?,-10%,5%,10%,-3%,-2%,?,7.1µM*,-7%,6.3µM*,?,
